# Measured values published in PubChem BioAssay AID493169 (National Center for Advancing Translational Sciences (NCATS), 2011).
# Inconclusive results are not listed. Entries that show only a call come without a potency. Active and inactive are the calls of the source. Calls come from the whole dose curve; as a rule, active = well fitted inhibition curve with a large enough effect; inconclusive = small, poorly fitted or top-dose-only effect; inactive = flat fitted curve, though single readings scatter.
# Assay: CHOP2 Reporter Counterscreen Assay for Inhibitors of Ubiquitin-specific Protease USP2a;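 note: activated enterokinase alone at 50 pM in a cell-free format rather than USP2a or CHOP2; nearly all actives have a fitted effect of over 55% in size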
# Conditions: purified enterokinase, fluorogenic substrate, 485/531 nm; series mostly up to 38.3 µM
# Method in brief: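 Fluorescence (485/531 nm) read 10 min after adding 25nM reporter substrate to 50 pM activated EK preincubated 30 min RT with compound; Tris pH 8.0/CaCl2/CHAPS buffer. Data normalized to buffer-alone inhibition; concentration-response curves fitted.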
# Potency is the fitted concentration of half-maximal effect.
row,SMILES,Potency
1,COc1ccc(OCC(=O)Nc2ccccc2OC)cc1,inactive
2,COc1cc(OC)cc(-c2c(C#Cc3ccsc3)c3cc(-c4ccc(OC)c(F)c4)ccc3n2C)c1,inactive
3,CC1CCCCN1CCNC(=O)c1cnn2ccccc12 (configuration not stated),inactive
4,CC(C)n1nc(C(=O)Nc2ccccc2N2CCOCC2)c2ccccc2c1=O,inactive
5,Cc1cccc(N=C2NC(=O)/C(=C/C=C/c3ccco3)S2)c1,10 µM (active)
6,C/C(=N/NC(=O)c1cc2ccccc2cc1O)C1C(=O)c2ccccc2C1=O,inactive
7,CC(=O)N1CCCc2cc(S(=O)(=O)CCC(=O)N3CCN(c4cccc(C)c4)C(C)C3)ccc21 (configuration not stated),inactive
8,COc1cc(/C=N/NC(=O)c2cc(-c3ccccc3)nc3ccccc23)ccc1O,inactive
9,Cc1ccc2[nH]c(=O)c(COC(=O)c3ccccn3)cc2c1,inactive
10,C=CCn1c(NCc2cc(C)ccc2O)nc2ccccc21,inactive
11,Cc1ccccc1OCCn1nc(C(=O)O)c2ccccc2c1=O,inactive
12,CCOc1ccc2[nH]c(=O)c(CN(CCc3ccccc3)C(=O)c3cnccn3)cc2c1,inactive
13,Cc1c(C(=O)NCc2c(F)cc(F)cc2F)oc2ccc(S(=O)(=O)N3CCOCC3)cc12,inactive
14,O=C(COC(=O)c1cc(-c2ccc(Cl)s2)nc2ccccc12)NCc1ccco1,10 µM (active)
15,CCn1c(CN2CCOCC2)nnc1SCC(=O)Nc1ccc(C(C)=O)cc1,inactive
16,Cc1cc(C)cc(NC(=O)CSc2nc3c(c(=O)[nH]2)CN(Cc2ccc(F)cc2)CC3)c1,inactive
17,CC(C)(C)NC(=O)C(c1ccco1)N(C(=O)c1ccc(CN2CCOCC2)o1)c1ccccc1 (configuration not stated),inactive
